Drawing on ChEMBL document CHEMBL1961873, “Compounds: GSK PKIS; Assays: Nanosyn kinase panel” (2012), this text covers inhibition for 14 compounds.

Each structure is given as a SMILES string.

Chain of Cyclin-dependent kinase 1 (Homo sapiens) (P06493 whole entry, looked up): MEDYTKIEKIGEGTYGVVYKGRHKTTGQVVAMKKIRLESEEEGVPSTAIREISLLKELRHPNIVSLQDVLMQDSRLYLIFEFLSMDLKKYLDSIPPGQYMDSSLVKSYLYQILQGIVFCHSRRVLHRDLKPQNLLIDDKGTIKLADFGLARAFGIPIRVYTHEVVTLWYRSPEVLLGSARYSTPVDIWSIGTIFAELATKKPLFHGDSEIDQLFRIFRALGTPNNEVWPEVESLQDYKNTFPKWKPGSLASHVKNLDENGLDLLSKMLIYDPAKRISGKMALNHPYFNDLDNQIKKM
Chain of Casein kinase I isoform gamma-3 (Homo sapiens) (Q9Y6M4 whole entry, looked up, canonical isoform): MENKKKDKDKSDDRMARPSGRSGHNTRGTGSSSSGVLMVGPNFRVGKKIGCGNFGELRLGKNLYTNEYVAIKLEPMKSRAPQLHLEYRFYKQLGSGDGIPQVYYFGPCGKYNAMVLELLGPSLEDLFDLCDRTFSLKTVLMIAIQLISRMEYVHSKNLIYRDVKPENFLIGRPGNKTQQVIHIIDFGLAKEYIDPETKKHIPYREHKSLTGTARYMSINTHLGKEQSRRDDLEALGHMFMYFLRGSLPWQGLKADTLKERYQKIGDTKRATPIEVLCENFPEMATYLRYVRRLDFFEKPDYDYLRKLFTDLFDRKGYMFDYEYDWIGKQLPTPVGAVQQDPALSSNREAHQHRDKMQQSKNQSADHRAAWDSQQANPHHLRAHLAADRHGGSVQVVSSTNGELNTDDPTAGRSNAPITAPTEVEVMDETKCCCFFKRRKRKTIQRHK

The target in the first experiment is Casein kinase I isoform gamma-2 (Homo sapiens) (UniProt P78368). As to conditions: at 1 µM.
Chain of Casein kinase I isoform gamma-2 (Homo sapiens) (P78368 whole entry, looked up, canonical isoform): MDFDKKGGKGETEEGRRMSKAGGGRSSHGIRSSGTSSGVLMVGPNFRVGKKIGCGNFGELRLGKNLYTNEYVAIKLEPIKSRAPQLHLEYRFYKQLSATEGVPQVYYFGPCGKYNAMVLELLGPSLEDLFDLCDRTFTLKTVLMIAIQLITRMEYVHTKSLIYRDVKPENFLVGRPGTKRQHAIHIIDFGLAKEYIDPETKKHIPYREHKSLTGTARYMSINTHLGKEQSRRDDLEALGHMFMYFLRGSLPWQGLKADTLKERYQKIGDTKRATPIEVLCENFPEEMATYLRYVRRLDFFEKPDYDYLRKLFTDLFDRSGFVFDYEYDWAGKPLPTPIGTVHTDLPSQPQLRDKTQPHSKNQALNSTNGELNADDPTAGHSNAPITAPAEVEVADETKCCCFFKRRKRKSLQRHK
In the case of `CCn1c(-c2nonc2N)nc2c(C#CC(C)(C)O)ncc(OCC3CCNCC3)c21`, the inhibition turned out to be 0.7%.

For `CCn1c(-c2nonc2N)nc2c(C#CC(C)(C)O)nc(O[C@@H](CN)c3ccccc3)cc21`, the inhibition turned out to be 4.43%.

As for `NS(=O)(=O)c1ccc(-c2ccc3c(NC(=O)C4CC4)n[nH]c3c2)cc1`, the inhibition worked out at 1.7%.

On to `CCn1c(-c2nonc2N)nc2c(C#CCN)ncc(OCCCN)c21`, for which the inhibition is -2.49%.

With `CCn1c(-c2nonc2N)nc2c(C#CC(C)(C)O)ncc(OC[C@@H]3CCCN3)c21`, the inhibition turned out to be 2.18%.

For `COc1cc(C=NNc2ncnc3c2cnn3Cc2ccccc2)ccc1O`, the inhibition was -3.09%.

In the case of `Cc1cc(-c2ccco2)cc(C)c1/C=C/c1cncc(-c2nn[nH]n2)c1`, the inhibition was determined as 1.08%.

As for `Fc1ccc(-c2ncn(C3CCNCC3)c2-c2ccnc(Oc3ccccc3)n2)cc1`, the inhibition stood at 2.3%.

As to `NS(=O)(=O)c1ccc(N/C=C2\C(=O)Nc3ccc4ncsc4c32)cc1`, the inhibition stood at 11.1%.

In the case of `COc1cccc(COc2cc(-n3cnc4ccccc43)sc2C(N)=O)c1`, the inhibition stood at 1.17%.

In the case of `NC(=O)c1sc(-n2cnc3cc(C(F)(F)F)ccc32)cc1OCc1ccccc1Br`, the inhibition worked out at 0.89%.

As to `COc1cc2c(cc1Nc1nc(Nc3ccsc3C(N)=O)c3cc[nH]c3n1)N(C(=O)CN(C)C)CCC2`, the inhibition is -7.97%.

As for `COc1cccc(-n2ncc3c(N/N=C/c4ccncc4)ncnc32)c1`, the inhibition was found to be 9.79%.

Regarding `Nc1nonc1-c1nc2cnccc2n1C1CCCCC1`, the inhibition came to 0.45%.

Another experiment addresses Casein kinase I isoform gamma-3 (Homo sapiens) (UniProt Q9Y6M4). Conditions: at 0.1 µM.
On to `CCn1c(-c2nonc2N)nc2c(C#CC(C)(C)O)ncc(OCC3CCNCC3)c21`, for which the inhibition is -1.65%.

`CCn1c(-c2nonc2N)nc2c(C#CC(C)(C)O)nc(O[C@@H](CN)c3ccccc3)cc21`: the inhibition was -0.48%.

Turning to `NS(=O)(=O)c1ccc(-c2ccc3c(NC(=O)C4CC4)n[nH]c3c2)cc1`, the inhibition was 0.52%.

With `CCn1c(-c2nonc2N)nc2c(C#CCN)ncc(OCCCN)c21`, the inhibition is -1.84%.

`CCn1c(-c2nonc2N)nc2c(C#CC(C)(C)O)ncc(OC[C@@H]3CCCN3)c21`: the inhibition stood at 0.87%.

Regarding `COc1cc(C=NNc2ncnc3c2cnn3Cc2ccccc2)ccc1O`, the inhibition came to 0.15%.

`Cc1cc(-c2ccco2)cc(C)c1/C=C/c1cncc(-c2nn[nH]n2)c1`: the inhibition was determined as 0.9%.

On to `Fc1ccc(-c2ncn(C3CCNCC3)c2-c2ccnc(Oc3ccccc3)n2)cc1`, for which the inhibition was -1.46%.

With `NS(=O)(=O)c1ccc(N/C=C2\C(=O)Nc3ccc4ncsc4c32)cc1`, the inhibition came out at 5.65%.

For `COc1cccc(COc2cc(-n3cnc4ccccc43)sc2C(N)=O)c1`, the inhibition came to 0.42%.

For `NC(=O)c1sc(-n2cnc3cc(C(F)(F)F)ccc32)cc1OCc1ccccc1Br`, the inhibition was determined as 1.52%.

For `COc1cc2c(cc1Nc1nc(Nc3ccsc3C(N)=O)c3cc[nH]c3n1)N(C(=O)CN(C)C)CCC2`, the inhibition turned out to be 1.11%.

As for `COc1cccc(-n2ncc3c(N/N=C/c4ccncc4)ncnc32)c1`, the inhibition came to 5.28%.

Consider `Nc1nonc1-c1nc2cnccc2n1C1CCCCC1`, for which the inhibition is -1.94%.

A further experiment has the same target. Conditions: at 1 µM.
As for `CCn1c(-c2nonc2N)nc2c(C#CC(C)(C)O)ncc(OCC3CCNCC3)c21`, the inhibition is -0.62%.

Consider `CCn1c(-c2nonc2N)nc2c(C#CC(C)(C)O)nc(O[C@@H](CN)c3ccccc3)cc21`, for which the inhibition worked out at 9.88%.

As to `NS(=O)(=O)c1ccc(-c2ccc3c(NC(=O)C4CC4)n[nH]c3c2)cc1`, the inhibition is -0.19%.

Turning to `CCn1c(-c2nonc2N)nc2c(C#CCN)ncc(OCCCN)c21`, the inhibition is -2.94%.

With `CCn1c(-c2nonc2N)nc2c(C#CC(C)(C)O)ncc(OC[C@@H]3CCCN3)c21`, the inhibition came out at 3.35%.

With `COc1cc(C=NNc2ncnc3c2cnn3Cc2ccccc2)ccc1O`, the inhibition is -1.86%.

For the compound `Cc1cc(-c2ccco2)cc(C)c1/C=C/c1cncc(-c2nn[nH]n2)c1`, the inhibition was 2.3%.

Turning to `Fc1ccc(-c2ncn(C3CCNCC3)c2-c2ccnc(Oc3ccccc3)n2)cc1`, the inhibition is 10%.

With `NS(=O)(=O)c1ccc(N/C=C2\C(=O)Nc3ccc4ncsc4c32)cc1`, the inhibition was determined as 14.4%.

Take `COc1cccc(COc2cc(-n3cnc4ccccc43)sc2C(N)=O)c1`: the inhibition is 1.21%.

Regarding `NC(=O)c1sc(-n2cnc3cc(C(F)(F)F)ccc32)cc1OCc1ccccc1Br`, the inhibition worked out at 1.06%.

For `COc1cc2c(cc1Nc1nc(Nc3ccsc3C(N)=O)c3cc[nH]c3n1)N(C(=O)CN(C)C)CCC2`, the inhibition is 10.3%.

Take `COc1cccc(-n2ncc3c(N/N=C/c4ccncc4)ncnc32)c1`: the inhibition is 6.59%.

In the case of `Nc1nonc1-c1nc2cnccc2n1C1CCCCC1`, the inhibition came out at 1.85%.

The next experiment has as its target Cyclin-dependent kinase 1 (Homo sapiens) (UniProt P06493). Conditions: at 0.1 µM.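 Also: enzyme assay on the CDK1/cyclin B complex, reported as mean percent inhibition.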
For `CCn1c(-c2nonc2N)nc2c(C#CC(C)(C)O)ncc(OCC3CCNCC3)c21`, the inhibition was -0.87%.

On to `CCn1c(-c2nonc2N)nc2c(C#CC(C)(C)O)nc(O[C@@H](CN)c3ccccc3)cc21`, for which the inhibition is 4.13%.

As to `NS(=O)(=O)c1ccc(-c2ccc3c(NC(=O)C4CC4)n[nH]c3c2)cc1`, the inhibition is 0.48%.

Regarding `CCn1c(-c2nonc2N)nc2c(C#CCN)ncc(OCCCN)c21`, the inhibition was determined as 3.69%.

With `CCn1c(-c2nonc2N)nc2c(C#CC(C)(C)O)ncc(OC[C@@H]3CCCN3)c21`, the inhibition was -0.63%.

For `COc1cc(C=NNc2ncnc3c2cnn3Cc2ccccc2)ccc1O`, the inhibition was 3.83%.

As for `Cc1cc(-c2ccco2)cc(C)c1/C=C/c1cncc(-c2nn[nH]n2)c1`, the inhibition is 0.87%.

In the case of `Fc1ccc(-c2ncn(C3CCNCC3)c2-c2ccnc(Oc3ccccc3)n2)cc1`, the inhibition is -3.4%.

As for `NS(=O)(=O)c1ccc(N/C=C2\C(=O)Nc3ccc4ncsc4c32)cc1`, the inhibition worked out at 25%.

As for `COc1cccc(COc2cc(-n3cnc4ccccc43)sc2C(N)=O)c1`, the inhibition came to 0.45%.

As to `NC(=O)c1sc(-n2cnc3cc(C(F)(F)F)ccc32)cc1OCc1ccccc1Br`, the inhibition amounted to 0.9%.

For the compound `COc1cc2c(cc1Nc1nc(Nc3ccsc3C(N)=O)c3cc[nH]c3n1)N(C(=O)CN(C)C)CCC2`, the inhibition was 5.37%.

`COc1cccc(-n2ncc3c(N/N=C/c4ccncc4)ncnc32)c1`: the inhibition worked out at 45%.

Turning to `Nc1nonc1-c1nc2cnccc2n1C1CCCCC1`, the inhibition came to 5.2%.

What is called inhibition is the relative decrease from the control value, in per cent.
